Source: PubChem BioAssay (EPA / NIEHS)
“And” between values parts separate entries of the source, which are not always exact repeats. Equal values may be shown once. More than one record can exist for a structure, and the calls need not agree. The source made the active and inactive calls. Rule for the calls: active = hit-call score of the fitted dose curve at least 0.9, where 1 is the maximum; inactive = score below 0.9.

Experiment: BSK_SAg_Proliferation: Cell Proliferation Assessment in the BioMAP Diversity Plus: SAg Assay (AID 2283095);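 note: relative cell number as total protein by SRB absorbance in sub-confluent culture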
Conditions: primary human HUVEC with PBMC
Procedure, shortened: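 Relative cell number in the endothelial cell/PBMC co-culture was quantified at 96 h by SRB staining (0.1% SRB, 10% TCA fixation, read at 560 nm). Curves were fitted in both directions relative to DMSO baseline.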
For CCOC(=O)C(O)(c1ccc(Cl)cc1)c1ccc(Cl)cc1, the AC50 was 30.9 µM (active).
In the case of O=C(NC(=O)c1cc(F)c(F)cc1Cl)Nc1cc(F)ccc1N1CCC(C(=O)O)CC1, the outcome is reported as “inactive”.
In the case of CCC(=O)O[C@H]1CC[C@H]2[C@@H]3CCC4=CC(=O)CC[C@]4(C)[C@H]3CC[C@]12C, the AC50 is reported as 33.3 µM (active).
With Cc1cc(O)ccc1Cl the outcome was “inactive”.
For CCOCCOC(C)=O, the outcome was “inactive”.
For N#Cc1ccc(N(CC(N)=O)CC(F)(F)F)cc1C(F)(F)F, the outcome was “inactive”.
For O=NN(c1ccccc1)c1ccccc1, the outcome was “inactive”.
With O=C(O)C(F)(F)C(F)(F)C(F)(F)C(F)(F)C(F)(F)C(F)(F)C(F)(F)C(F)(F)F the AC50 was 55.2 µM (active) and the outcome was “inactive”.
With C=CC(=O)NCNC(=O)C=C the outcome was “inactive”.
With Clc1ccc(Cl)cc1 the outcome was “inactive”.
With Cc1ccccc1[N+](=O)[O-] the outcome was “inactive”.
With CC(C)(c1ccccc1)c1ccc(O)cc1 the AC50 was 34.2 µM (active).
In the case of CCCCCCCCOC(=O)c1ccccc1C(=O)OCCCCCCCC, the outcome is reported as “inactive”.
With Oc1c(Cl)c(Cl)c(Cl)c(Cl)c1Cl the AC50 was 15.8 µM (active) and 26.9 µM (active).
With CCSC(=O)N(CC)C1CCCCC1 the outcome was “inactive”.
In the case of O=C(O)C(F)(F)C(F)(F)C(F)(F)C(F)(F)C(F)(F)C(F)(F)C(F)(F)C(F)(F)C(F)(F)F, the AC50 is reported as 34.1 µM (active) and 46.2 µM (active) and 47.6 µM (active).
In the case of C1CC2OC2CC1C1CO1 (stereo not given), the outcome is reported as “inactive”.
With c1cc2ccc3cccc4ccc(c1)c2c34 the outcome was “inactive”.
In the case of C[C@]12CCC(=O)C=C1CC[C@@H]1[C@@H]2CC[C@@]2(C)[C@H]1CC[C@]2(C)O, the outcome is reported as “inactive”.
